# Test results as given in PubChem BioAssay (NCATS).
# Results filed as inconclusive are left out. Active and inactive are the calls of the source. Calls follow the shape of the dose curve; as a rule, active = well fitted activation curve with a large enough effect; inconclusive = small, poorly fitted or top-dose-only effect; inactive = flat fitted curve, though single readings scatter.
# Experiment: Cellular Toxicity (caspase-3) Jurkat (AID 655);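 also: cells exposed to compound for 16 h at 37 °C before reading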
# Conditions: Jurkat caspase-3 activation, luminescence; series mostly up to 92.2 µM; caspase-3 activation: at the top concentration
# From the text: NIH Chemical Genomics Center [NCGC]
# NIH Molecular Libraries Screening Centers Network [MLSCN]
# National Institutes of Environmental Health Sciences [NIEHS]
# National Toxicology Program [NTP]
# We have developed a 1536-well cell-based assay for quantitative high throughput screening (qHTS) against a number of cell lines to determine in vitro caspase 3/7 of small molecules. This particular assay uses the Jurkat cell line which is derived from human T cell leukemia.
# NCGC Assay Protocol Summary:
# The Caspase-Glo 3/7 assay (Promega) is a homogeneous method to measure caspase-3 and caspase-7 activities in cultured cells. The quantitation of caspase 3/7 activity is based on the cleavage of a peptide-aminoluciferin substrate. After caspase cleaves the substrate the free aminoluciferin is liberated and serves as the substrate of luciferase, which generates the light. The luminescent signal is proportional to amount of caspase 3/7 activity present.
# Using the Caspase-Glo 3/7 assay, the amount of caspase 3/7 activity was measured in the Jurkat cell line with complete culture medium following compound treatment for 16 hours. The assay was performed in opaque white 1536-well plates. In the screen, tamoxifen and doxorubicin were used as positive controls. Library compounds were measured for their ability to cause the activation of caspase 3/7 in the cell line, as reflected by an increase in luminescence signal, in a concentration-dependent manner. Data were normalized to the controls for basal activity (DMSO only) and 100% stimulation (100 uM tamoxifen). AC50 values were determined from concentration-response data modeled with the standard Hill equation.
# qHTS protocol for caspase 3/7 assay in Jurkat cells
# [Step] [Parameter] [Value] [Description]
# 1. Reagent; 5 uL; 5000 Jurkat cells/well
# 3. Controls; 23 nL; Tamoxifen 0.23 uM to 100 uM & Doxorubicin 7.0 pM to 100 uM
# 4. Time; 16 hr; 37 °C incubation
# 5. Reagent; 5 uL; Caspase-Glo 3/7 reagent
# 6. Time; 20 min; Room Temperature
# 7. Detection; Luminescence; Viewlux plate reader
# Keywords: caspase 3/7, apoptosis, Jurkat cell line, luminescence, NTPHTS, NTPHTS_NCGC, NIEHS, EPA, DSSTox, MLSMR, MLSCN, NIH Roadmap, qHTS, NCGC
# Potency is read from the fitted curve at half-maximal effect.
Structure (SMILES),caspase-3 activation,Potency
Brc1ccccc1-c1ccccc1,-0.745% (inactive),–
Cc1cc(C(C)(C)C)c(O)c(C(C)(C)C)c1,23.2% (inactive),–
CCCC(=O)c1cc(O)c(O)cc1O,-3.4% (inactive),–
O=C(Oc1ccccc1)c1ccccc1O,3.34% (inactive),–
O=C(NO)c1ccccc1,3.67% (inactive),–
COc1cc(C=O)ccc1O,-0.438% (inactive),–
CCCCC(CC)COC(=O)c1ccccc1C(=O)O (stereo not given),-0.11% (inactive),–
CC(=O)OC/C=C(C)/C=C/C=C(C)/C=C/C1=C(C)CCCC1(C)C,13.7% (inactive),–
C1=CC2C3C=CC(C3)C2C1 (stereo not given),-0.287% (inactive),–
Cc1ccc(O)cc1,0.159% (inactive),–
CC(C)C(C)(C)C(C)(C)C(C)(C)S,2.46% (inactive),–
c1ccc2occc2c1,-0.96% (inactive),–
CC(C)(C)c1ccc(O)c(O)c1,-10.7% (inactive),–
Oc1ccccc1,1.38% (inactive),–
Nc1cccc2c(N)cccc12,5.35% (inactive),–
CC(C)(c1ccc(O)cc1)c1ccc(O)cc1,–,inactive
O=C(c1ccccc1)c1ccccc1,-2.07% (inactive),–
Nc1c2ccccc2nc2ccccc12,–,31.6 µM (active)
Nc1ccc(O)cc1,-7.92% (inactive),–
OCc1c[nH]c2ccccc12,1.81% (inactive),–
